SMARCA2 activ – SMARCA2 (BRM) function activators, primary screen, cell-based, luminescence, high throughput | MG213 cells, MMTV-luciferase reporter, dexamethasone, overnight | activation, % at 9.1 µM | hit rate 1% among 370,000 | AID 652017, 2013; in the data active = activation above about 7.8%
hgDAF12 agonist – H. glycines DAF-12 receptor agonists, primary screen, cell-based, luminescence, HEK293, GAL4 fusion, UAS-luciferase. AID 687014, 2013. activation, % at 6.8 µM. hit rate 1.8% among 370,000. Nuclear hormone receptor DAF-12 (Heterodera glycines), GAL4 fusion. HEK293 GAL4-hgDAF12 UAS-luciferase reporter, agonist luminescence; normalized to butyrate control;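 active = activation above a cutoff set at the mean of all screened compounds plus 3 SD, cut at about 10% in these data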
DAX1 inh-1 – DAX1 (NR0B1) inhibitors on StAR promoter, primary screen, cell-based, luminescence, SF-1 (NR5A1), full-length DAX-1; HEK293T StAR-luciferase reporter, SF-1/DAX-1 repression relief; inhibition, % at 6.8 µM; hit rate 1.1% among 370,000;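 active = inhibition above the mean over all tested compounds plus 3 SD, cut at about 3.6% in these data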;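 note: higher inhibition means more luminescence from relief of DAX-1 repression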
hcDAF12 agonist – H. contortus DAF-12 nuclear receptor activators, primary screen, cell-based, luminescence, HEK293, lit1-tk-luc reporter; activation, % at 6.8 µM; HEK293 hcDAF-12 lit1-tk-luc reporter; 0% DMSO, 100% Δ7-dafachronic acid; AID 652067, 2013; hit rate 1.4% among 370,000;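 active = activation above the mean of all tested compounds plus 3 SD, cut at about 5.5% in these data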
DAX1 inh-2 – DAX1 (NR0B1) inhibitors, primary screen, cell-based, HEK293, Gal4-DAX1, luciferase luminescence; hit rate 0.99% among 340,000; inhibition, % at 6.75 µM; AID 504766, 2011; HEK293 Gal4-DAX1 luciferase reporter; Nuclear receptor subfamily 0 group B member 1 (Homo sapiens), P51843;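 active = inhibition above the mean over all tested compounds plus 3 SD, cut at about 4.2% in these data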;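 note: inhibition shows as a rise in luminescence from relieved DAX1 repression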
Target sequence (P51843 207-470 limits assumed): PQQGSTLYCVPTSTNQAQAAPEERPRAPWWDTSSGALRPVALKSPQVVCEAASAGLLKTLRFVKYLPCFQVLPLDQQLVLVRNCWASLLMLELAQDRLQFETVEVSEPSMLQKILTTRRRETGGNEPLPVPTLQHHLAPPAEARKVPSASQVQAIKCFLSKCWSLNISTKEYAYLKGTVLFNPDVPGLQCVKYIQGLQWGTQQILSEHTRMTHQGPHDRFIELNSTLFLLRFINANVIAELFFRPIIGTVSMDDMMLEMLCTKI
ssDAF12 agonist – S. stercoralis DAF-12 nuclear receptor activators, primary screen, cell-based, luminescence, HEK293, GRIP1 co-expression, lit1-tk-luc | Nuclear hormone receptor DAF-12 (Strongyloides stercoralis) | HEK293 ssDAF-12/GRIP1 lit1-tk-luc reporter; % of 3 µM dafachronic acid response | activation, % at 6.8 µM | hit rate 1% among 370,000 | AID 652126, 2013;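 active = activation above the mean over all tested compounds plus 3 SD, cut at about 0.9% in these data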
Numbers stand for hits; n = inactive; x = no result given. Sampled rows, rich in hits. Any-hit rate of the full collection: about 4.8%.

SMILES	SMARCA2 activ	hgDAF12 agonist	DAX1 inh-1	hcDAF12 agonist	DAX1 inh-2	ssDAF12 agonist
O=C(Nc1cccc(F)c1)NC1CCCCC1	n	n	n	n	n	n
O=C(Nc1ccccc1)Nc1ccc(Br)c(Cl)c1	n	12	n	6.5	n	n
O=C(COC(=O)Cc1n[nH]c(=O)c2ccccc12)NNC(=O)c1ccc(Cl)cc1	n	n	n	n	n	n
Cc1ccc(-c2csc(NC(=O)c3cccc(S(=O)(=O)N4CCN(C)CC4)c3)n2)cc1	n	n	n	n	n	n
CN(Cc1ccccc1)C(=O)COC(=O)c1ccccc1SCC(=O)N1CCCC1	n	n	n	n	n	n
CCn1c(=O)c(C(=O)CC#N)c(N)n(Cc2ccccc2)c1=O	n	n	n	n	4.9	n
CC1CCN(c2oc(-c3ccc(F)cc3)nc2C#N)CC1	7.8	n	n	n	n	n
O=C(c1ccccc1F)N1CCN(c2ccc([N+](=O)[O-])c(N3CCOCC3)c2)CC1	n	n	n	n	5.8	n
COc1cc2ccccc2nn1	n	n	n	n	n	n
C[C@H]1CC[C@]2(O[C@H](CCO)C[C@H](O)[C@H]2O)O1	n	n	n	n	n	n
CC(C)CC[n+]1ccn(-c2nc3ccccc3nc2[N-]S(=O)(=O)c2ccc(Cl)cc2)c1	n	n	n	n	5.3	n
COc1ccc(-c2coc3cc(OC)cc(O)c3c2=O)cc1	n	n	n	n	5.0	n
CC1=C(C(=O)N(C)C)CC(CC(=O)NC2CCCCC2)C(=O)N1Cc1ccccc1 (stereo not drawn)	n	n	n	n	n	n
Cn1c(SCC(=O)NCc2ccccc2)ncc(C(=O)Nc2ccccc2)c1=O	n	n	n	n	n	1.0
O=c1c2cc(Cl)ccc2nc(-c2ccc(Cl)c(Cl)c2)n1O	n	n	n	n	4.5	n
CCC(C)NS(=O)(=O)c1ccc(NC(=O)CNCc2cccs2)cc1 (stereo not drawn)	n	n	n	n	n	n
COc1ccc(Cl)c(-c2cc(C(=O)NC(C)C)[nH]n2)c1	n	n	n	n	x	n
CCOC(=O)[C@]12CCCC=C1N(Cc1cccc3ccccc13)C(=O)[C@H](CC(=O)NCc1cccc3ccccc13)C2	n	n	n	n	x	n
O=C(Nc1cccc(F)c1)Nc1cnccn1	n	n	n	n	n	n
Cn1c(=O)c(C(=O)CSc2nncs2)c(N)n(Cc2ccccc2)c1=O	n	n	n	n	n	n
CCOC(=O)N1CCC(Nc2nc3ccccc3nc2NS(=O)(=O)c2ccc(Cl)cc2)CC1	n	n	n	8.2	n	n
O=C(CSc1ccc(-c2nc3ccccc3[nH]2)cn1)Nc1ccc2c(c1)OCCO2	x	x	x	x	n	x
COc1ccccc1NC(=S)NCCc1ccc(S(N)(=O)=O)cc1	n	n	n	5.9	n	n
CC(CCc1ccccn1)(CCc1ccccn1)C(=O)c1ccccc1	n	n	n	n	n	n
O=C(N/N=C/c1sc(=O)[nH]c1-[n+]1ccccc1)c1ccccc1[O-]	n	n	n	n	n	n
SMILES	SMARCA2 activ	hgDAF12 agonist	DAX1 inh-1	hcDAF12 agonist	DAX1 inh-2	ssDAF12 agonist
CCc1nc2c(OCC3CCCCC3)cccn2c1N(C)C(=O)c1ccccc1F	n	n	n	n	x	n
CC(=O)c1c(C)[nH]c(C(=O)Nc2ccc3c(c2)OCCO3)c1C	n	11	n	n	n	n
C/C(=N/NC(=O)c1sc(NS(=O)(=O)c2ccccc2)nc1C)c1ccccc1	n	n	n	n	5.6	n
CCOC(=O)N1CCC(Nc2c(-c3ccc(C)cc3)c(=O)c2=O)CC1	n	n	n	n	n	3.5
COC(=O)[C@]12CCCCC=C1N(Cc1ccc3c(c1)OCO3)C(=O)[C@H](CC(=O)NCCC(C)C)C2	n	n	n	n	x	n
COCc1cc(C)n(CC(=O)N/N=C/c2ccc(-c3ccc(Cl)c(C(=O)O)c3)o2)c(=O)c1C#N	n	n	n	n	n	0.9
COc1ccc(NC(=O)CCN2CCN(S(=O)(=O)c3ccc(C(C)C)cc3)CC2)cc1	n	n	n	n	n	1.2
COC(=O)C1CCN(S(=O)(=O)c2c(C)n(C)c(=O)n(C)c2=O)CC1	n	n	n	n	n	n
Cc1cccc2cc(CN(C(=O)c3cccc([N+](=O)[O-])c3)C(C)C)c(=O)[nH]c12	n	n	n	n	n	0.9
CC(=Nc1ccccc1O)c1sc2ccccc2c1O	n	13	n	n	n	n
CSCCNC(=O)C1(C)CCN1C(=O)C/C=C/c1ccccc1 (stereo not drawn)	n	n	n	n	x	1.2
CC(=O)Nc1ccc(NC(=O)c2ccccc2F)cc1	n	n	n	n	n	n
COc1ccc(/C=C2\SC(N)=NC2=O)cc1	n	n	n	n	4.9	n
O=C(CCCc1ccccc1)NC1CC1	n	n	n	5.7	n	n
Cc1cccc(NC(=S)NNc2cccc(Cl)c2)c1	n	n	n	n	n	1.0
Cc1ccc2nc(NCc3ccccc3)[nH]c2c1	n	11	n	n	n	n
O=C(NC(=S)NCc1ccccc1)c1cccnc1	n	n	n	n	n	1.0
Cc1cccc(OCC(=O)Nc2ccc3c(c2)nc(CCN2CCN(C)CC2)n3C)c1	n	n	n	n	4.9	n
Cc1ccc(-n2nnnc2SCC(=O)c2c(N)n(C3CC3)c(=O)[nH]c2=O)cc1C	n	n	n	n	n	n
Cc1ccc(C2C(C(=O)O)c3ccccc3C(=O)N2C)c(C)c1 (stereo not drawn)	n	n	n	n	n	n
C/C(=N\NC(=O)C1CCCC1)c1ccc(NC(=O)C(F)(F)F)cc1	n	n	n	n	x	n
COc1cc(/C=N/NC(=O)c2c(C)nc3ccc(Cl)cn23)cc(OC)c1OC	n	n	n	n	5.3	n
O=C(C1CCC(CNc2c(N3CCCCC3)c(=O)c2=O)CC1)N1CCN(C2CCCCC2)CC1 (stereo not drawn)	n	n	n	n	4.4	n
O=C(O)CC(Cc1ccccc1)C(=O)NCC12CC3CC(CC(C3)C1)C2 (stereo not drawn)	n	n	n	n	n	n
C/C(=N\Nc1ccc(S(N)(=O)=O)cc1[N+](=O)[O-])c1ccccc1O	n	n	n	n	n	n
CC(=O)Nc1nc(COc2ccccc2)cs1	n	13.2	n	n	n	n
O=C(Nc1nccs1)c1ncc(Cl)c(Cl)c1Cl	n	n	n	n	n	n
CCCC(=O)NC(=S)Nc1nc(-c2ccc(OC)cc2)cs1	n	n	n	n	4.7	n
O=C(O)c1ccc(-n2c(-c3cc(C4CC4)[nH]n3)n[nH]c2=S)cc1	n	n	n	n	4.6	n
